# Results taken from PubChem BioAssay (EPA / NIEHS).
# Results filed as inconclusive are left out. Activity calls are given as the source filed them. Rule for the calls: active = hit-call score of the fitted dose curve at least 0.9, where 1 is the maximum; inconclusive = response in the unintended direction; inactive = score below 0.9.
# Target: bovine Estrogen Receptor (ER), ESR1 (gene 407238) (UniProt P49884)
# Assay: NVS_NR_bER: NovaScreen (NVS) Nuclear Receptor Binding Assay for bovine Estrogen Receptor (ER) (AID 2283345);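 note: actives lower the bound radioligand count which means they displace the ER ligand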
# Procedure: NVS_NR_bER is a biochemical, single-readout assay that uses extracted gene-proteins from Bovine uterine membranes in a tissue-based cell-free assay. Measurements were taken 18 hours after chemical dosing in a 96-well plate.NVS_NR_bER is one of one assay component(s) measured or calculated from the NVS_NR_bER assay. It is designed to make measurements of radioligand binding, a form of binding reporter, as detected with scintillation counting signals by Lysate-based radiodetection technology.Data from the assay component NVS_NR_bER was analyzed into 1 assay endpoint. This assay endpoint, NVS_NR_bER, was analyzed in the positive analysis fitting direction relative to DMSO as the negative control and baseline of activity. Using a type of binding reporter, loss-of-signal activity can be used to understand changes in the binding as they relate to the gene ESR1. Furthermore, this assay endpoint can be referred to as a primary readout, because the performed assay has only produced 1 assay endpoint. To generalize the intended target to other relatable targets, this assay endpoint is annotated to the nuclear receptor intended target family, where the subfamily is steroidal.
# Binding assays used specific radioligands (tritiated, iodinated) with non-radioactive competitive displacement ligands in agonist or antagonist protocols (as indicated) and various reference compounds and inhibitors to titrate specific binding to receptors and transporters. Most enzyme assays (CYPs, kinases, phosphatases, proteases, HDACs) used recombinant protein and specific substrates (fluorescence mostly, some colorimetric and radioactive) and inhibitors, followed by a biochemical separation of substrate and product. All assays for the biochemical HTS were initially run in duplicate at a single concentration (10 uM for CYP450 assays and 25 uM for all others). […] Each assay was run with positive and negative controls, and concurrent controls on every plate. The follow-up (secondary) screen tested active chemical-pairs in concentration series, as well as a few additional assays not tested in the primary screen, some selected negative inactives, and several cases re-run in the concentration series for confirmatory purposes.
# bovine Estrogen Receptor (ER), ESR1 (gene 407238), sequence (P49884 whole entry, looked up): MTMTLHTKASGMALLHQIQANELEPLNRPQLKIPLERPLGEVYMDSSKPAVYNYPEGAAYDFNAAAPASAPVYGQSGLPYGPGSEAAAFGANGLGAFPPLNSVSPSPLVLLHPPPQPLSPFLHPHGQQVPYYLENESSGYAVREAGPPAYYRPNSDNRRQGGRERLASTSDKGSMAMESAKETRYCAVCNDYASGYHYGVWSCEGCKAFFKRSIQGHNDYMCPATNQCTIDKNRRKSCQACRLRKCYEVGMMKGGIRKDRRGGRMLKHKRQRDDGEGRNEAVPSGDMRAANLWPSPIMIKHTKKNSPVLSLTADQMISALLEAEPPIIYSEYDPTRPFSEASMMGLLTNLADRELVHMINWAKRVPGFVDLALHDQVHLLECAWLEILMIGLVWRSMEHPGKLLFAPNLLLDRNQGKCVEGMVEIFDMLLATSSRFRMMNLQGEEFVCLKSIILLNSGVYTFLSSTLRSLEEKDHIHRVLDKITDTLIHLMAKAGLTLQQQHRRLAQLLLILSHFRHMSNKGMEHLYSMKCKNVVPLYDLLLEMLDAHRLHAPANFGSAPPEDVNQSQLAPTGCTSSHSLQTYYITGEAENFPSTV
row,SMILES,outcome
1,O=C1c2ccccc2C(=O)N1SC(Cl)(Cl)Cl,inactive
2,CCOc1nc(NC)nc(NC(=O)NS(=O)(=O)c2ccccc2C(=O)OC)n1,inactive
3,COC(=O)c1ccccc1CS(=O)(=O)NC(=O)Nc1nc(OC)cc(OC)n1,inactive
4,CC(C)(C)C(O)/C(=C\c1ccc(Cl)cc1Cl)n1cncn1 (stereo unspecified),inactive
5,CC[C@H](C)[C@H]1O[C@]2(C=C[C@@H]1C)C[C@@H]1C[C@@H](C/C=C(\C)[C@@H](O[C@H]3C[C@H](OC)[C@@H](O[C@H]4C[C@H](OC)[C@@H](O)[C@H](C)O4)[C@H](C)O3)[C@@H](C)/C=C/C=C3\CO[C@@H]4[C@H](O)C(C)=C[C@@H](C(=O)O1)[C@]34O)O2 (tested in a mixture with another compound),inactive
6,O=[N+]([O-])c1c(Cl)c(Cl)c(Cl)c(Cl)c1Cl,inactive
7,COC(=O)c1ccccc1S(=O)(=O)NC(=O)N(C)c1nc(C)nc(OC)n1,inactive
8,N#Cc1c(Cl)c(Cl)c(Cl)c(C#N)c1Cl,inactive
9,COP(=S)(OC)Oc1ccc(SC)c(C)c1,inactive
10,CC1(C)C(C=C(Cl)Cl)C1C(=O)OC(C#N)c1ccc(F)c(Oc2ccccc2)c1 (stereo unspecified),inactive
11,CNC(=O)Oc1ccccc1OC(C)C,inactive
